Compound activity: PubChem BioAssay, National Center for Advancing Translational Sciences (NCATS)
Only some compounds are listed: those with a hit (about 12% of all), similar ones and a draw of the others.
Shiga inhibitor: inhibitors of Shiga toxin in Vero cells. Vero cells, Shiga toxin protein synthesis inhibition reporter. inhibition, % at 38.7 µM. hit rate 9.2% among 290,000. AID 2315; in the data active = inhibition mostly above about 28%, no sharp cut-off; inactive = mostly below about 43%; note: 0% is about no effect
SARS PLP yeast: SARS-CoV PLP inhibition in yeast. S. cerevisiae expressing SARS-CoV PLpro, growth rescue. Potency, µM (doses to about 32.9 µM), inactives show at the highest dose activity, positive = growth rescue, hits mostly activators. hit rate 0.19% among 330,000; note: potency is the fitted concentration of half-maximal effect; 0% is about no effect; nearly all actives have a fitted effect of over 55% in size
NS1 function inh: blocks influenza NS1 protein function; Potency, µM (series often up to 46.1 µM), without a hit: top-dose activity, positive = more growth; hit rate 0.4% among 270,000; note: potency is the fitted concentration of half-maximal effect; actives are rising curves; nearly all actives have a fitted effect of over 50% in size
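Recovery from NS1-induced slow growth read by OD600 in budding yeast switched to galactose assay medium (pH 6.0, -URA) at 1:100 dilution. Compound 23 nl per well; the matching strain lacking NS1 serves as control.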
CHX counter: counter-screen for Shiga toxin inhibitors: cycloheximide protein synthesis inhibition; cell reporter, cycloheximide protein synthesis inhibition counterscreen; max response, %; hit rate 12% among 300,000; AID 2314; in the data active = max response mostly above about 13%, no sharp cut-off; inactive = mostly below about 14%; note: read at 38.3 µM for the half of the compounds with a filed dose; 0% is about no effect
Numbers without * were called inactive; ? = inconclusive; nt = no result shown; + = active, no number. Unless noted, calls come from the whole dose curve.

SMILES	Shiga inhibitor	SARS PLP yeast	NS1 function inh	CHX counter
C/C=C/C=N/Nc1nc(-c2ccc([N+](=O)[O-])cc2)cs1	90*	-16%	7%	10
COc1ccc2nc(N3CCN(C(=O)C4COc5ccccc5O4)CC3)sc2c1 (stereo not drawn)	nt	2%	nt	nt
COc1oc(=O)c2cc(N)ccc2c1Cl	71*	nt	nt	62*
CCCn1c(=O)c(C(=O)Nc2ccccc2C)c(O)c2ccccc21	nt	-8%	-12%	14*
COc1cc(CN2CCN(C(=O)c3ccc(-c4ccccc4)cc3)CC2)cc(OC)c1OC	98*	0%	0%	19*
O=C(CN1CCCc2ccccc21)N/N=C/c1ccccc1	22	8%	0%	21*
CCCOCC(O)CC(Cc1ccccc1)C(=O)NN (stereo not drawn)	-26	1%	5%	-3
Cc1cc(C)c2c(N)c(C(=O)N/N=C/c3cccs3)sc2n1	92*	-2%	-3%	53*
CC(=O)Nc1ccc(N(C(=O)CNC(=O)c2cccs2)C(C(=O)NCC2CCCO2)c2ccccc2)cc1 (stereo not drawn)	-4	1%	4%	-5
Cc1cc(C)cc(N(CCC(=O)Nc2nnc(C)s2)S(=O)(=O)c2ccc(Cl)cc2)c1	-4	-6%	3%	-2
CCCCC(=O)NC1(C(F)(F)F)NC(=O)N(Cc2ccccc2)C1=O (stereo not drawn)	2	-3%	nt	-8
Cc1cc(Br)ccc1NC(=O)CN(C)C(=O)C1=COCCO1	nt	-6%	nt	nt
Cc1csc2c(N3CCCCC3)ncnc12	44	-3%	-7%	30*
CCCn1cnc2cc(NC(=O)c3ccco3)ccc21	80*	1%	-24%	63*
COc1cc(C)ccc1OCc1cc(C(=O)NCCN2CCOCC2)no1	76*	-6%	0%	67*
O=C(Nc1cccc(NC(=O)c2ccc(Br)o2)c1)c1ccccc1	21	-33%	-31%	7
CN1C(=O)C(=Cc2ccc(OCCN(C)c3ccccn3)cc2)C(=O)N(C)C1=O	37	0%	nt	21*
COc1ccc(O)c(C2NC(CC(C)C)(C(=O)O)C3C(=O)N(Cc4ccccc4)C(=O)C23)c1 (stereo not drawn)	-7	-4%	-1%	8.5*
COc1ccc(NC(=O)CCOc2ccccc2)cc1	117*	-1%	-31%	65*
CCOc1ccc(S(=O)(=O)N2CCC(C(=O)NCc3ccccc3CN3CCCC3)CC2)cc1	nt	3%	nt	nt
COc1cccc(C(=O)Nc2sc3c(c2C(=O)O)CCCC3)c1	104*	-4%	-24%	37*
C[C@H](CO)N1C[C@H](C)[C@@H](CN(C)C(=O)Nc2ccc3c(c2)OCO3)Oc2c(NS(=O)(=O)c3ccc(F)cc3)cccc2C1=O	nt	3%	nt	nt
O=C(O)c1ccc2c(c1)SC1=NS(=O)(=O)CCN12	7	0%	2%	-1
CCOc1ccc(NC(=O)c2ccc3c(c2)C(=O)N(Cc2ccncc2)C3=O)cc1	nt	3%	nt	nt
COc1ccc(N/C=C\C(=O)c2ccc3c(c2)OCO3)cc1OC	24*	11%	-33%	67*
SMILES	Shiga inhibitor	SARS PLP yeast	NS1 function inh	CHX counter
NCS(=O)(=O)O	nt	nt	-3%	nt
Cc1ccc2c(c1)c1c3n2CCN(C(=O)CCl)C3CCC1 (stereo not drawn)	24	7%	-25%	9.8*
NS(=O)(=O)Nc1c(Br)cc(Br)c2cccnc12	-6	nt	nt	-2
CC(=O)Nc1ccc(O)c(-c2nc3ccccc3s2)c1	131*	-5%	nt	49*
Cc1ccc(C(=O)CSc2nnc(-c3ccco3)n2CC2CCCO2)cc1 (stereo not drawn)	-4	-3%	-9%	-3
Nc1cccc2c1C(=O)N(C(=O)/C=C/c1ccc(F)cc1)C2=O	76*	-1%	nt	37*
CCOc1ccc(OCc2ccc(C(=O)N/N=C(\C)c3ccccn3)cc2)cc1	62	-2%	nt	40*
S=C(Nc1ccccc1)N1N=C(c2cccs2)CC1c1cccs1 (stereo not drawn)	20*	2%	12%	7
COc1ccc(C(=O)COC(=O)CN2C(=O)C3C4C=CC(C5CC45)C3C2=O)cc1 (stereo not drawn)	18	1%	-24%	-1
COc1ccc(CN(C(=O)c2cc3ccccc3oc2=O)C2CCCCC2)cc1OC	65*	-5%	-6%	48*
COc1ccccc1NC(=O)N1CCN(C)CC1	1	14%	3%	-3
N#C/C(=C\c1ccc(OC(=O)c2ccc(Br)s2)cc1)c1nc2ccccc2[nH]1	38*	-2%	-24%	22*
COc1cc(NC(=O)c2cccc(F)c2)ccc1NC(=O)c1cc2ccccc2o1	-7	2%	2%	-3
Cc1ccc(NCc2cccnc2)cc1	-6	-3%	0%	-1
CS(=O)(=O)N1N=C(c2ccccc2)CC1c1ccc2nccnc2c1 (stereo not drawn)	63*	5%	9%	18
COc1cccc(/C=C2\CCc3ccccc3C2=O)c1	60*	-5%	-58%	44*
CCCCc1ccc(Nc2ncnc3nc[nH]c23)cc1	28	-5%	-63%	23*
Cc1ccnc2ccc(-c3nc4ccccc4o3)cc12	55*	-4%	-40%	21*
CN(C(=O)c1cc(COc2ccc(F)c(F)c2)on1)C1CCOC1 (stereo not drawn)	33	-3%	6%	31*
Cc1ccccc1/C=N\NC(=O)c1ccc(Cn2cccn2)o1	32	3%	-14%	5
Cc1ccc(S(=O)(=O)NC(N)=NCCc2ccc(Cl)cc2)cc1C	-2	11%	14%	2
O=C1S/C(=C\c2cccs2)C(=O)N1c1ccc(O)cc1	63*	2%	0%	38*
O=C(c1ccc(Nc2nccc(-c3cc4ccccc4s3)n2)cc1)N1CCC(N2CCCC2)CC1	-16	nt	nt	-18
CC(C)(C)C(=O)OCc1cn(-c2ccc(Cl)cc2)nn1	40	-1%	-19%	24*
COc1ccc(Nc2c(-c3ccco3)nc3ccc(C)cn23)cc1	38	-6%	nt	31*
SMILES	Shiga inhibitor	SARS PLP yeast	NS1 function inh	CHX counter
O=C(NC(=S)Nc1ccccc1)c1cccs1	81*	-3%	15%	60*
Cn1cc(Cl)c(C(=O)Nc2nc3ccccc3s2)n1	71*	-15%	6%	42*
CC[C@H](C)[C@H](N)C(=O)N[C@H](C(=O)N[C@@H](CO)C(=O)N[C@@H](C)C(=O)N[C@H](C(=O)N[C@H](C(=O)NCC(=O)N[C@H](C(=O)N[C@@H](CC(C)C)C(=O)O)[C@@H](C)CC)C(C)C)C(C)C)[C@@H](C)CC	-5	nt	nt	-1
Cc1ccc([N+](=O)[O-])cc1S(=O)(=O)Nc1ccccn1	-11	2%	1%	-1
COc1ccc(CCNC(=O)C(=O)NCC2OCCN2S(=O)(=O)c2ccc(F)cc2)cc1 (stereo not drawn)	16	-6%	2%	-2
CCOC(=O)C1CCCN(C(=O)c2cc(Nc3ccc(OC)cc3OC)nc3ccccc23)C1 (stereo not drawn)	23	-13%	-22%	26
O=C(CS(=O)(=O)c1ccccc1)c1ccc2c(c1)OCCO2	58*	?	6%	45*
Nn1c(SCc2ccccc2F)nnc1-c1cccnc1	75*	2%	2%	40*
CCOc1ccc(/C=N/NC(=O)Nc2ccccc2)cc1	69*	0%	-4%	41*
